These sequences were tested against EHD3 (assay: pooled miR-30 sensor sort-seq; sequence = guide strand). Details: shRNA.
For TAGAAGATCTCGTCGTACATGG, the sensor-assay potency score (higher = more potent) was -0.19. TGCAAACTCGTCGTCGTCCAGC gave a sensor-assay potency score (higher = more potent) of -1.01. TTTGTGGGCATCGAAGAGCAGA gave a sensor-assay potency score (higher = more potent) of -1.26. TTTCTTGGGATCCACCACCAGG gave a sensor-assay potency score (higher = more potent) of -1.36. TAGGAAAGAACAGAGCTCCTGG gave a sensor-assay potency score (higher = more potent) of 0.716. TTGACCAGCTCCTTCTTCTTGT was tested, and the sensor-assay potency score (higher = more potent) was 0.288. Sequence TTCAGCACCACTCGCATCTTGT has a sensor-assay potency score (higher = more potent) of -0.387. TCGAAGAGCAGAATGATGCGGT showed a sensor-assay potency score (higher = more potent) of 0.407. In the case of TTGATGAGGTCGTTGAGCTTGC, the sensor-assay potency score (higher = more potent) is reported as 0.159. TTGTCCTTCCCGAACACCGAGG gave a sensor-assay potency score (higher = more potent) of -1.14. TTCTTCTTGTTGTCCTTCCCGA showed a sensor-assay potency score (higher = more potent) of -0.7.

These sequences were tested against EHMT2 in the same assay as above. Details: shRNA.
Work on TTAGTTGTTCAGTTAGAGCTTC yielded a sensor-assay potency score (higher = more potent) of 0.313. TTGAGCTTCAGAAGCATCCTCC gave a sensor-assay potency score (higher = more potent) of 0.398. For TTACACTCGAAAATCAGCGGAG, the sensor-assay potency score (higher = more potent) was -0.173. For TAGCATGCGGATCACCTCGATG, the sensor-assay potency score (higher = more potent) was -1.39. TTGACGTCCACCTGTCCTGTGC gave a sensor-assay potency score (higher = more potent) of -0.646. For TAGAGCTTCAACTTCAGACTTG, the sensor-assay potency score (higher = more potent) was 0.68. Sequence TTGAGTTGAAGCGCAAACCACA has a sensor-assay potency score (higher = more potent) of -1.4. For TTCATGGTGGACGTCTCGCAGT, the sensor-assay potency score (higher = more potent) was -1.22. Work on ATCCTTGTTGTCTAAGTCGAAG yielded a sensor-assay potency score (higher = more potent) of -1.84. Sequence TGAGTGGACATCATCACTCATG has a sensor-assay potency score (higher = more potent) of -1.27. Work on TTGCTCTGCTGGTCGCTCTGGA yielded a sensor-assay potency score (higher = more potent) of -0.425. In the case of TTCTTCTTGGCCTTGCGCCGGC, the sensor-assay potency score (higher = more potent) is reported as -0.437.

Each sequence was assayed against EID2B in the same assay as above. Details: shRNA.
Work on TAACTAAACTGGCACAGCCTGC yielded a sensor-assay potency score (higher = more potent) of -0.861. TTCCTGACAACTCTATTTCTTT was tested, and the sensor-assay potency score (higher = more potent) was -0.963. TTGACATGACCACAAATTGTGA was tested, and the sensor-assay potency score (higher = more potent) was -1.04. TTTTTTCTCATATCTTTGCAAA showed a sensor-assay potency score (higher = more potent) of -1.11. ATACTCGCGGAACAACAGCTGC gave a sensor-assay potency score (higher = more potent) of -1.3. Sequence TCGCGGAACAACAGCTGCCGGT has a sensor-assay potency score (higher = more potent) of -1.55. TTTTCTATTGAATATTTACTGT gave a sensor-assay potency score (higher = more potent) of -0.85. For TATCTTTGCAAAACCATCCTTT, the sensor-assay potency score (higher = more potent) was -0.0384. Work on TAAGTCAGAAGTGTCTTGGGAC yielded a sensor-assay potency score (higher = more potent) of 0.252. TTTTCTTTCATCACTTAGGTTC was tested, and the sensor-assay potency score (higher = more potent) was -0.263. TAAACTGGCACAGCCTGCCTGT showed a sensor-assay potency score (higher = more potent) of -0.54. TTCTATTGAATATTTACTGTTC showed a sensor-assay potency score (higher = more potent) of 0.0406.

These sequences were tested against EIF1 in the same assay as above. Details: shRNA.
TTGCAGGCAAACTTTTTCTTAA was tested, and the sensor-assay potency score (higher = more potent) was -0.992. For AATTACTTCTCCATATTCCGGA, the sensor-assay potency score (higher = more potent) was 0.541. For TTACTTGCATCAGCAAAGGGGT, the sensor-assay potency score (higher = more potent) was -1.07. Work on TTTATCGTAATCATCAGCGATC yielded a sensor-assay potency score (higher = more potent) of -0.622. With TTTTATCGTAATCATCAGCGAT the sensor-assay potency score (higher = more potent) was -0.796.

Reference: the OligoGym collection
